# Laboratory results published in ChEMBL document CHEMBL5598561, “ASAP - In vitro binding kinetics” (2024).
# Biological target: Nonstructural protein 3 (Zika virus) (UniProt A0A024AXB9)
# Sequence (A0A024AXB9 as listed by the source): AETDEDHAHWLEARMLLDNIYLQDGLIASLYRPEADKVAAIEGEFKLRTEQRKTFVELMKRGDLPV
smiles,measurement,setting,value
O=C(Nc1ccc2c(c1)CNC2)c1cc(Cl)cc2c1CCC2,pKD,"PRVABC59, Concentration 10.0 uM, Immobilization level 10000.0 pg/mm2, Rmax 25.0 pg/mm2, ka 106816.236 M-1s-1, kd 0.472 1/s",5.36
same,pKD,"PRVABC59, Concentration 10.0 uM, Immobilization level 12000.0 pg/mm2, Rmax 64.0 pg/mm2, ka 30866.003 M-1s-1, kd 0.225 1/s",5.14
same,pKD,"PRVABC59, Concentration 10.0 uM, Immobilization level 13000.0 pg/mm2, Rmax 31.0 pg/mm2, ka 79832.742 M-1s-1, kd 0.384 1/s",5.32
Cc1cc(NC(=O)c2cc(Cl)cc3[nH]ncc23)ccc1N1CCNCC1,pKD,"PRVABC59, Concentration 10.0 uM, Immobilization level 10000.0 pg/mm2, Rmax 68.0 pg/mm2, ka 142841.774 M-1s-1",4.45
same,pKD,"PRVABC59, Concentration 10.0 uM, Immobilization level 12000.0 pg/mm2, Rmax 26.0 pg/mm2, ka 204393.234 M-1s-1, kd 2.532 1/s",4.91
same,pKD,"PRVABC59, Concentration 10.0 uM, Immobilization level 13000.0 pg/mm2, Rmax 38.0 pg/mm2, ka 209487.853 M-1s-1, kd 3.706 1/s",4.75
CCc1cc(Cl)cc(C(=O)Nc2ccc3c(c2)CNC3)c1,pKD,"PRVABC59, Concentration 10.0 uM, Immobilization level 10000.0 pg/mm2, Rmax 7.0 pg/mm2, ka 456970.038 M-1s-1, kd 1.322 1/s",5.54
same,pKD,"PRVABC59, Concentration 10.0 uM, Immobilization level 12000.0 pg/mm2, Rmax 55.0 pg/mm2, ka 33985.237 M-1s-1, kd 0.743 1/s",4.66
same,pKD,"PRVABC59, Concentration 10.0 uM, Immobilization level 13000.0 pg/mm2, Rmax 17.0 pg/mm2, ka 179212.289 M-1s-1, kd 1.129 1/s",5.2
O=C(Nc1ccc2c(c1)CNC2)c1cccc2[nH]ncc12,pKD,"PRVABC59, Concentration 10.0 uM, Immobilization level 10000.0 pg/mm2, Rmax 19.0 pg/mm2, ka 1068955.381 M-1s-1, kd 0.689 1/s",6.19
same,pKD,"PRVABC59, Concentration 10.0 uM, Immobilization level 12000.0 pg/mm2, Rmax 37.0 pg/mm2, ka 703955.922 M-1s-1, kd 0.285 1/s",6.39
same,pKD,"PRVABC59, Concentration 10.0 uM, Immobilization level 13000.0 pg/mm2, Rmax 29.0 pg/mm2, ka 931164.005 M-1s-1, kd 0.45 1/s",6.32
O=C(Nc1ccc2c(c1)CNC2)c1cc(Br)cc2ccccc12,pKD,"PRVABC59, Concentration 10.0 uM, Immobilization level 10000.0 pg/mm2, Rmax 20.0 pg/mm2, ka 1054680.734 M-1s-1, kd 0.691 1/s",6.18
same,pKD,"PRVABC59, Concentration 10.0 uM, Immobilization level 12000.0 pg/mm2, Rmax 63.0 pg/mm2, ka 507441.603 M-1s-1, kd 0.463 1/s",6.04
same,pKD,"PRVABC59, Concentration 10.0 uM, Immobilization level 13000.0 pg/mm2, Rmax 45.0 pg/mm2, ka 357590.388 M-1s-1, kd 0.673 1/s",5.72
O=C(Nc1ccc2c(c1)CNC2)c1cc(Br)cc2c1OCO2,pKD,"PRVABC59, Concentration 10.0 uM, Immobilization level 10000.0 pg/mm2, Rmax 23.0 pg/mm2, ka 221801.012 M-1s-1, kd 2.02 1/s",5.04
same,pKD,"PRVABC59, Concentration 10.0 uM, Immobilization level 12000.0 pg/mm2, Rmax 42.0 pg/mm2, ka 116147.62 M-1s-1, kd 1.164 1/s",5
same,pKD,"PRVABC59, Concentration 10.0 uM, Immobilization level 13000.0 pg/mm2, Rmax 30.0 pg/mm2, ka 164731.302 M-1s-1, kd 1.67 1/s",4.99
O=C(Nc1ccc2c(c1)CNC2)c1cc(F)cc2[nH]nnc12,pKD,"PRVABC59, Concentration 10.0 uM, Immobilization level 10000.0 pg/mm2, Rmax 22.0 pg/mm2, ka 162374.237 M-1s-1, kd 0.724 1/s",5.35
same,pKD,"PRVABC59, Concentration 10.0 uM, Immobilization level 12000.0 pg/mm2, Rmax 50.0 pg/mm2, ka 32556.979 M-1s-1, kd 0.41 1/s",4.9
same,pKD,"PRVABC59, Concentration 10.0 uM, Immobilization level 13000.0 pg/mm2, Rmax 48.0 pg/mm2, ka 67317.145 M-1s-1, kd 0.674 1/s",5
COc1cc(Br)cc(C(=O)Nc2ccc3c(c2)CNC3)c1,pKD,"PRVABC59, Concentration 10.0 uM, Immobilization level 3900.0 pg/mm2, Rmax 30.0 pg/mm2, ka 1022660.121 M-1s-1, kd 0.519 1/s",6.29
same,pKD,"PRVABC59, Concentration 10.0 uM, Immobilization level 4900.0 pg/mm2, Rmax 37.0 pg/mm2, ka 628733.109 M-1s-1, kd 0.436 1/s",6.16
same,pKD,"PRVABC59, Concentration 10.0 uM, Immobilization level 5500.0 pg/mm2, Rmax 32.0 pg/mm2, ka 715576.018 M-1s-1, kd 0.434 1/s",6.22
same,pKD,"PRVABC59, Concentration 10.0 uM, Immobilization level 10000.0 pg/mm2, Rmax 31.0 pg/mm2, ka 878454.345 M-1s-1, kd 0.618 1/s",6.15
same,pKD,"PRVABC59, Concentration 10.0 uM, Immobilization level 12000.0 pg/mm2, Rmax 51.0 pg/mm2, ka 505054.059 M-1s-1, kd 0.503 1/s",6
same,pKD,"PRVABC59, Concentration 10.0 uM, Immobilization level 13000.0 pg/mm2, Rmax 45.0 pg/mm2, ka 775706.649 M-1s-1, kd 0.539 1/s",6.16
CCc1nc2c(C(=O)Nc3ccc4c(c3)CNC4)cc(Br)cc2[nH]1,pKD,"PRVABC59, Concentration 10.0 uM, Immobilization level 10000.0 pg/mm2, Rmax 30.0 pg/mm2, ka 310193.647 M-1s-1, kd 0.373 1/s",5.92
same,pKD,"PRVABC59, Concentration 10.0 uM, Immobilization level 12000.0 pg/mm2, Rmax 36.0 pg/mm2, ka 171120.142 M-1s-1, kd 0.256 1/s",5.83
same,pKD,"PRVABC59, Concentration 10.0 uM, Immobilization level 13000.0 pg/mm2, Rmax 31.0 pg/mm2, ka 250565.843 M-1s-1, kd 0.327 1/s",5.88
O=C(Nc1ccc2c(c1)[C@H]1CC[C@H]2N1)c1cc(Cl)cc2[nH]ncc12,pKD,"PRVABC59, Concentration 10.0 uM, Immobilization level 3900.0 pg/mm2, Rmax 29.0 pg/mm2, ka 207440.056 M-1s-1, kd 1.881 1/s",5.04
same,pKD,"PRVABC59, Concentration 10.0 uM, Immobilization level 4900.0 pg/mm2, Rmax 21.0 pg/mm2, ka 356637.156 M-1s-1, kd 1.239 1/s",5.46
same,pKD,"PRVABC59, Concentration 10.0 uM, Immobilization level 5500.0 pg/mm2, Rmax 38.0 pg/mm2, ka 209576.876 M-1s-1, kd 1.619 1/s",5.11
same,pKD,"PRVABC59, Concentration 10.0 uM, Immobilization level 10000.0 pg/mm2, Rmax 35.0 pg/mm2, ka 240196.621 M-1s-1, kd 1.957 1/s",5.09
same,pKD,"PRVABC59, Concentration 10.0 uM, Immobilization level 12000.0 pg/mm2, Rmax 27.0 pg/mm2, ka 216801.208 M-1s-1, kd 1.112 1/s",5.29
same,pKD,"PRVABC59, Concentration 10.0 uM, Immobilization level 13000.0 pg/mm2, Rmax 42.0 pg/mm2, ka 287948.566 M-1s-1, kd 1.743 1/s",5.22
O=C(Nc1ccc2c(n1)CNC2)c1cc(Cl)cc2[nH]ncc12,pKD,"PRVABC59, Concentration 10.0 uM, Immobilization level 3900.0 pg/mm2, Rmax 29.0 pg/mm2, ka 330423.124 M-1s-1, kd 0.318 1/s",6.02
same,pKD,"PRVABC59, Concentration 10.0 uM, Immobilization level 4900.0 pg/mm2, Rmax 43.0 pg/mm2, ka 188485.066 M-1s-1, kd 0.307 1/s",5.79
same,pKD,"PRVABC59, Concentration 10.0 uM, Immobilization level 5500.0 pg/mm2, Rmax 45.0 pg/mm2, ka 189855.655 M-1s-1, kd 0.314 1/s",5.78
same,pKD,"PRVABC59, Concentration 10.0 uM, Immobilization level 10000.0 pg/mm2, Rmax 55.0 pg/mm2, ka 105317.175 M-1s-1, kd 0.527 1/s",5.3
same,pKD,"PRVABC59, Concentration 10.0 uM, Immobilization level 12000.0 pg/mm2, Rmax 96.0 pg/mm2, ka 37343.204 M-1s-1, kd 0.288 1/s",5.11
same,pKD,"PRVABC59, Concentration 10.0 uM, Immobilization level 13000.0 pg/mm2, Rmax 49.0 pg/mm2, ka 130791.962 M-1s-1, kd 0.347 1/s",5.58
CNC(=O)[C@H](Nc1ccc2c(c1)CNC2)c1cc(Cl)cc(C2CC2)c1,pKD,"PRVABC59, Concentration 10.0 uM, Immobilization level 10000.0 pg/mm2, Rmax 21.0 pg/mm2, ka 735105.2 M-1s-1, kd 0.212 1/s",6.54
same,pKD,"PRVABC59, Concentration 10.0 uM, Immobilization level 12000.0 pg/mm2, Rmax 44.0 pg/mm2, ka 423211.762 M-1s-1, kd 0.126 1/s",6.53
same,pKD,"PRVABC59, Concentration 10.0 uM, Immobilization level 13000.0 pg/mm2, Rmax 34.0 pg/mm2, ka 634638.949 M-1s-1, kd 0.171 1/s",6.57
N#C[C@H](Nc1ccc2c(c1)CNC2)c1cc(Cl)cc(C2CC2)c1,pKD,"PRVABC59, Concentration 10.0 uM, Immobilization level 10000.0 pg/mm2, Rmax 28.0 pg/mm2, ka 179746.524 M-1s-1, kd 1.36 1/s",5.12
same,pKD,"PRVABC59, Concentration 10.0 uM, Immobilization level 12000.0 pg/mm2, Rmax 42.0 pg/mm2, ka 91353.604 M-1s-1, kd 0.386 1/s",5.37
same,pKD,"PRVABC59, Concentration 10.0 uM, Immobilization level 13000.0 pg/mm2, Rmax 52.0 pg/mm2, ka 98756.182 M-1s-1, kd 0.944 1/s",5.02
COCCNC(=O)[C@H](Nc1ccc2c(c1)CNC2)c1cc(Cl)cc(C2CC2)c1,pKD,"PRVABC59, Concentration 10.0 uM, Immobilization level 10000.0 pg/mm2, Rmax 39.0 pg/mm2, ka 617826.514 M-1s-1, kd 0.092 1/s",6.83
same,pKD,"PRVABC59, Concentration 10.0 uM, Immobilization level 12000.0 pg/mm2, Rmax 47.0 pg/mm2, ka 381252.779 M-1s-1, kd 0.077 1/s",6.7
same,pKD,"PRVABC59, Concentration 10.0 uM, Immobilization level 13000.0 pg/mm2, Rmax 46.0 pg/mm2, ka 474021.576 M-1s-1, kd 0.094 1/s",6.7
O=C(Nc1cc(Cl)cc(C(=O)Nc2ccc3c(c2)CNC3)c1)OCc1ccccc1,pKD,"PRVABC59, Concentration 1.0 uM, Immobilization level 3900.0 pg/mm2, Rmax 38.0 pg/mm2, ka 196121.646 M-1s-1, kd 0.113 1/s",6.24
same,pKD,"PRVABC59, Concentration 1.0 uM, Immobilization level 4900.0 pg/mm2, Rmax 45.0 pg/mm2, ka 144681.299 M-1s-1, kd 0.064 1/s",6.35
same,pKD,"PRVABC59, Concentration 1.0 uM, Immobilization level 4900.0 pg/mm2, Rmax 45.0 pg/mm2, ka 172692.705 M-1s-1, kd 0.081 1/s",6.33
same,pKD,"PRVABC59, Concentration 1.0 uM, Immobilization level 5500.0 pg/mm2, Rmax 49.0 pg/mm2, ka 194075.024 M-1s-1, kd 0.087 1/s",6.35
same,pKD,"PRVABC59, Concentration 1.0 uM, Immobilization level 5500.0 pg/mm2, Rmax 54.0 pg/mm2, ka 112858.156 M-1s-1, kd 0.052 1/s",6.33
same,pKD,"PRVABC59, Concentration 10.0 uM, Immobilization level 3900.0 pg/mm2, Rmax 44.0 pg/mm2, ka 164681.147 M-1s-1, kd 0.126 1/s",6.12
Nc1cc(Cl)cc(C(=O)Nc2ccc3c(c2)CNC3)c1N,pKD,"PRVABC59, Concentration 10.0 uM, Immobilization level 10000.0 pg/mm2, Rmax 26.0 pg/mm2, ka 624754.243 M-1s-1, kd 0.161 1/s",6.59
same,pKD,"PRVABC59, Concentration 10.0 uM, Immobilization level 12000.0 pg/mm2, Rmax 44.0 pg/mm2, ka 261141.936 M-1s-1, kd 1.029 1/s",5.4
same,pKD,"PRVABC59, Concentration 10.0 uM, Immobilization level 13000.0 pg/mm2, Rmax 23.0 pg/mm2, ka 816818.479 M-1s-1, kd 0.326 1/s",6.4
